# About 2,700 (4%) of roughly 68,000 compounds showed an effect of 50% or more. Shown is part of a subset that was picked to be rich in strong results.
# System: Plasmodium berghei
# Experiment: Screen against P. berghei liver stage (PbLuc), transformed with Luciferase, at 2uM
# Type: functional, HepG2
# Settings: tested at 2 uM
row,Compound,INHIBITION [%]
1,CCc1cnc(N2C[C@@H]3C[C@H](C(=O)NC)[C@H](C2)O3)nc1,18.91
2,Cc1cc(C(=O)N2CCc3c(CN(C)C)nn(C)c3C2)[nH]n1,28.2
3,CC(C)(C)CC(=O)NCC(=O)NCC(O)c1ccc2ccccc2c1 (stereo not drawn),-29.53
4,O=C(NCc1cnc2n1CCN(CC1CC1)CC2)C1CCC1,15.42
5,COc1cccc2c(=O)n(Cc3cccnc3)cnc12,-66.95
6,Cc1ccccc1CNC(=O)Cn1nc(-c2ccc(F)cc2)oc1=O,-25.13
7,CCc1nnc(CN(C)Cc2nc(-c3ccccc3Cl)oc2C)o1,15.84
8,Cc1nnc2n1CCN(Cc1c(Cl)ccc3cccnc13)C2,5.28
9,Cn1cc(N2CC3(COCCN(Cc4ccsc4)C3)OCC2=O)cn1 (stereo not drawn),-17.88
10,CC(CNC(=O)c1ccncc1F)Oc1ccc(F)cc1 (stereo not drawn),23.79
11,COCC(=O)N1C[C@H]2CNC[C@@]2(C(=O)NCc2cc(C)n[nH]2)C1,40.51
12,Cc1n[nH]cc1CNC(C)c1cccc(N2CCCC2=O)c1 (stereo not drawn),11.31
13,Cc1ccc2nc(C3CCCN3Cc3scnc3C)[nH]c2c1 (stereo not drawn),47.23
14,Fc1ccc(N2CCCN(c3ccc(Cn4ccnc4)cn3)CC2)cc1,54.49
15,Cc1ccc(C2CSCCN2CCS(C)(=O)=O)cc1 (stereo not drawn),38.67
16,Cc1cc(CN2CCCC2c2noc(C)n2)no1 (stereo not drawn),-52.52
17,CSc1ccccc1C(=O)N(C)C1CCCN(CCc2ccccc2)C1 (stereo not drawn),-1.89
18,CCc1ccc(O)c(C(=O)N2CCCN(CC(=O)N(CC)CC)CC2)c1,46.3
19,COc1ccc(CCN2C(=O)O[C@@H]3CN(C4CCOCC4)C[C@@H]32)cc1,1.42
20,O=c1[nH]c2nc(N3CCCC3)ncc2c(=O)n1-c1cccc(F)c1,22.51
21,c1cnn(CC2CN(Cc3csc(C4CCCCC4)n3)CCO2)c1 (stereo not drawn),-43.79
22,COCCNCc1cc2ccc(C)c(C)c2[nH]c1=O,-21.9
23,Cc1cc2c(N3CCC(N(C)Cc4cnn(C)c4)CC3)ncnc2s1,10.13

row,Compound,INHIBITION [%]
1,CC(C(=O)N1CCN(Cc2ccc3c(c2)OCO3)CC1)n1ccnc1 (stereo not drawn),17.98
2,CCCc1ccc(C(=O)N2Cc3c(Cn4ccnc4)nn(C)c3C2)cc1,1.81
3,O=C(O)CSc1nnc(-c2cn[nH]c2)n1-c1ccccc1C(F)(F)F,71.98
4,COc1c(CNCCC(=O)NC2CCCC2)c(C(C)C)nn1C,-5.09
5,Cc1cccc(OCCN2CCC(c3ccnn3CCO)CC2)c1,7.13
6,CCCn1cc(NC2CCSCC2)cn1,46.58
7,O=S(=O)(NC1=NCN(CCc2cccs2)CN1)c1ccc(Br)cc1,50.67
8,OCc1csc(N2CCCN(Cc3ccc(F)cc3)CC2)n1,36.28
9,Cc1ccc(C2COCCN2C(=O)c2ccc(C#N)cc2)o1 (stereo not drawn),54.44
10,O=C([C@H]1CN(Cc2ccccc2F)C[C@H]2OCC[C@@H]12)N1CCCO1,13.61
11,Cc1ccccc1-n1c(C)cc(C(=O)N2CCn3c(C)nnc3C2)c1C,-61.5
12,CCN1CC2(CCC1=O)CCN(Cc1cscn1)CC2,50.32
13,CC(C)OC(=O)CC(NC(=O)CCn1cccn1)c1ccccc1 (stereo not drawn),67.28
14,Cc1csc(N2CCCN(C(=O)c3c(C)oc(C)c3C)CC2)n1,-1.5
15,CCc1ccccc1OCC(=O)N1CCOCC1c1ncon1 (stereo not drawn),53.58
16,CCn1nc(C)c(C(C)NC(=O)c2cccc(NCC(=O)O)c2)c1C (stereo not drawn),-6.64
17,Cn1cc(C(=O)N2CCCC(c3cc(O)n(C)n3)C2)cn1 (stereo not drawn),27.39
18,Cn1ccnc1CNCCNc1ncc(Cl)cc1Cl,57.43
19,CN(C)CCN1CCC2(CCCN(C(=O)C3CCC3)C2)CC1,-9.47
20,c1cnc(N2CCO[C@H]3CN(CC4CCC4)C[C@H]32)cn1,15.88
21,NCc1cnc(Nc2ccccc2)nc1,16.87
22,COc1ccnc(N2C[C@H]3CC[C@@H](C2)N(CC2CC2)C3)n1,57.41
23,CCc1nnc(NC(=O)c2c3c(nn2C2CCS(=O)(=O)C2)CCC3)s1 (stereo not drawn),58.53

row,Compound,INHIBITION [%]
1,CC(c1ccco1)N(C(=O)c1cc2c([nH]c1=O)CCCC2=O)C1CC1 (stereo not drawn),-8.3
2,CCC(=O)NC1CCCN(C(=O)Nc2cc(-c3ccccc3)on2)C1 (stereo not drawn),80.45
3,CNc1oc(-c2cc(S(=O)(=O)N3CCCCCC3)c(C)o2)nc1C#N,5.96
4,CN(Cc1nc2ccccc2c(=O)[nH]1)C1CC(=O)N(C2CC2)C1=O (stereo not drawn),-68.81
5,c1cncc(OCc2n[nH]c3c2CN(Cc2cccs2)C3)c1,14.94
6,CC(C)C(=O)N1CCC(CNc2nc(C(C)C)nc3c2cnn3C)CC1,19.12
7,Cc1ccc(CNC(=O)NC2CCCN(c3ncccn3)C2)n1C (stereo not drawn),30.83
8,Cc1ccc(C(=O)N(C)CC(=O)Nc2cccc(C)n2)cn1,23.76
9,Cc1ccc(C(N)c2cccc(S(C)(=O)=O)c2)cc1 (stereo not drawn),54.92
10,CCC(=O)N1CCCC(Cn2cc(-c3ccc(F)cc3)nn2)C1 (stereo not drawn),-27.82
11,OCCn1nccc1C1CCN(CCOc2cccc(F)c2)CC1,53.98
12,CC(C)O[C@@H]1CC[C@H]2[C@H]1OCCN2C(=O)c1nn(C)c2ccccc12,-13.37
13,Cc1nc(CN(C)C2CCN(Cc3nnc(C4CC4)o3)C2)no1 (stereo not drawn),49.01
14,O=C(c1cccs1)N1CCC(n2nc(-c3ccco3)ccc2=O)CC1,38.1
15,CC(C)c1nc(C2CCCN(C(=O)c3cccc4c3OCO4)C2)no1 (stereo not drawn),17.59
16,Cc1ccc(-c2nc(CN3CCn4c(C)nnc4C3)cs2)o1,42.58
17,CN(C)C(=O)c1nc2c(s1)CCCN2Cc1ccccc1,-4.2
18,COCCn1c2c(ccc1=O)CC(NCc1cccnc1OC)CC2 (stereo not drawn),-1.81
19,COCCNc1c(-c2ccc(C)cc2)c(=O)c1=O,-21.29
20,Cc1ccsc1C(=O)N1CCc2ncc(CN(C)C)n2CC1,23.59
21,Cc1nn(C)cc1Cn1c(=O)cnc2ccccc21,2.82
22,NC(=O)c1sc2ccccc2c1C1CCN(S(=O)(=O)N2CCOCC2)C1 (stereo not drawn),-18.15
